{"source": "the supplement of paper PMC11172423"}
{"test_system": "Madurella mycetomatis MM55", "test": "growth relative to untreated control; higher = less inhibition, active = 20 or less", "conditions": "25 µM", "summary_of_the_method": "(§1)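 Compound at 100 or 25 µM was applied for 7 days at 37 °C to hyphal fragments of M. mycetomatis MM55 or F. senegalensis CBS197.79 in 96-well plates. Fragments were suspended in colourless RPMI 1640 with L-glutamine and MOPS at 68–72% transmission at 660 nm, and viability was read with MTS (2 h, 490 nm) or resazurin (600 nm). Growth is reported as blank-corrected metabolic activity relative to the blank-corrected untreated growth control.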"}
{"compound": "CN1[C@H]2CC[C@H]1CC(OC(c1ccccc1)c1ccccc1)C2", "note": "(some centres not stated)", "growth": "82.4% (inactive)"}
{"compound": "C[C@@H]1CS/C(=N\\NC(=O)C(=O)[C@@H](NC(=O)C2CCCCCC2)C2CCOCC2)N1C", "growth": "88.8% (inactive)"}
{"compound": "Cc1ccc(-c2ccc(C3(CN)CCOCC3)cc2)cn1", "growth": "41.4% (inactive)"}
{"compound": "OC1(CN2CCC(Oc3cccc(C(F)(F)F)c3)CC2)CCNC1", "note": "(configuration not stated)", "growth": "5.37% (active)"}
{"compound": "CC(C)OC(=O)[C@H](C)N[P@](=O)(OC[C@H]1O[C@@H](n2ccc(=O)[nH]c2=O)[C@](C)(F)[C@@H]1O)Oc1ccccc1", "growth": "94.5% (inactive)"}
{"compound": "COc1ccc(-c2nc3c(NCc4ccccc4)nccc3[nH]2)c(OC)c1", "growth": "6.23% (active)"}
{"compound": "C[C@H](NC(=O)c1cc2c(F)cccc2[nH]1)c1ccccc1", "growth": "20.7% (inactive)"}
{"compound": "COc1ccc2c(O[C@@H]3C[C@H]4C(=O)N[C@]5(C(=O)NS(=O)(=O)C6CC6)C[C@H]5/C=C\\CCCCN(C)C(=O)[C@@H]4C3)cc(-c3nc(C(C)C)cs3)nc2c1C", "growth": "87.1% (inactive)"}
{"compound": "COc1ccc(-c2cc3ncnc(N4CCN(CCN5CCCC5)CC4)c3s2)cc1", "growth": "4.86% (active)"}
{"compound": "O=c1c(Cl)c(OCc2ccc(Cl)nc2)cnn1-c1ccc(Cl)c(Cl)c1", "growth": "61.7% (inactive)"}
{"compound": "CN(C)C(=O)COC(=O)Cc1ccc(OC(=O)c2ccc(NC(=N)N)cc2)cc1", "growth": "77.6% (inactive)"}
{"compound": "N#Cc1ccc(-c2ccc3nc(Oc4ccc(C(F)(F)F)cn4)cn3c2)nc1", "growth": "32.3% (inactive)"}
{"compound": "CC(C)(C)NC(=O)N[C@H](C(=O)N1C[C@H]2[C@@H]([C@H]1C(=O)NC(CC1CCC1)C(=O)C(N)=O)C2(C)C)C(C)(C)C", "note": "(some centres not stated)", "growth": "103% (inactive)"}
{"compound": "Cc1nc2ccccc2n1Cc1ccc(Cl)cc1", "growth": "76.5% (inactive)"}
{"compound": "CCN(CCO)CCCC(C)Nc1ccnc2cc(Cl)ccc12", "note": "(configuration not stated)", "growth": "85.1% (inactive)"}
{"compound": "Cc1ccccc1-c1noc(-c2ccccc2)n1", "growth": "93.4% (inactive)"}
{"compound": "Nc1nc(C2CC2)cn1CC(O)c1ccc(Cl)cc1Cl", "note": "(configuration not stated)", "growth": "83.6% (inactive)"}
{"compound": "OCCN1CCc2nc(NCc3ccc(F)cc3F)nc(NC34CC(C3)C4)c2CC1", "growth": "32.2% (inactive)"}
{"compound": "COC(=O)C1=C(C)NC(C)=C(C(=O)OCCN2CCN(C(c3ccccc3)c3ccccc3)CC2)C1c1cccc([N+](=O)[O-])c1", "note": "(configuration not stated)", "growth": "81.7% (inactive)"}
{"compound": "O=C(NC1CCCc2c1[nH]c1ccc(Cl)cc21)c1ccccn1", "note": "(configuration not stated)", "growth": "35.3% (inactive)"}
{"compound": "CN(C)CCNC(=O)c1csc(Nc2ccc(Cl)c(Cl)c2)n1", "growth": "47.4% (inactive)"}
{"compound": "CC(Nc1ccc2c(c1)OCCCO2)C(=O)Nc1cc(C(F)(F)F)ccc1N1CCOCC1", "note": "(configuration not stated)", "growth": "97.8% (inactive)"}
{"compound": "O=C1NCCN1CCN1CCC(c2cn(-c3ccc(F)cc3)c3ccc(Cl)cc23)CC1", "growth": "5.95% (active)"}
{"compound": "O=C(NC1(CO)CCOCC1)c1cc2ccc(C(F)(F)F)cc2[nH]1", "growth": "83.9% (inactive)"}
{"compound": "COC(=O)[C@@]1(c2ccc(C)cc2)C[C@H]1CN1CCC(O)(c2ccccc2)CC1", "growth": "77.2% (inactive)"}
{"compound": "Fc1cccc(-c2ccc3c(c2)CC(NCc2c[nH]c4cnccc24)C3)c1", "note": "(configuration not stated)", "growth": "5.29% (active)"}
{"compound": "CNc1ccc2cc(NC(=O)c3ccc(C(F)(F)F)c(Cl)c3)ccc2n1", "growth": "6.89% (active)"}
{"compound": "Cc1cc(OCCN2CCOCC2)nn1-c1ccc2ccccc2c1", "growth": "85.8% (inactive)"}
{"compound": "C[C@@H]1CCCN1CCc1cc2cc(-c3ccc(C#N)cc3)ccc2o1", "growth": "71.7% (inactive)"}
{"compound": "O=C(Nc1cnc2ccccc2c1)c1ccccc1C(=O)c1ccc(F)cc1", "growth": "92.9% (inactive)"}
{"compound": "COc1ccc2cc1Oc1ccc(cc1)C[C@H]1c3cc(c(OC)cc3CCN1C)Oc1c(O)c(OC)cc3c1[C@@H](C2)N(C)CC3", "growth": "5.48% (active)"}
{"compound": "COc1cc2c3cc1Oc1c(OC)c(OC)cc4c1[C@@H](Cc1ccc(O)c(c1)Oc1ccc(cc1)C[C@@H]3N(C)CC2)N(C)CC4", "growth": "88.9% (inactive)"}
{"compound": "CO[C@@H]1[C@H](N(C)C(=O)c2ccccc2)C[C@H]2O[C@]1(C)n1c3ccccc3c3c4c(c5c6ccccc6n2c5c31)C(=O)NC4", "growth": "77.9% (inactive)"}
{"compound": "Cc1noc(C2CN(C(=O)c3ccc(Nc4nccc(-c5ccc(Cl)cc5)n4)cc3)C2)n1", "growth": "122% (inactive)"}
{"compound": "CC[C@H](NC(=O)c1cc2c(F)cccc2[nH]1)c1ccccc1", "growth": "8.07% (active)"}
{"compound": "C[C@H](CS)C(=O)N1CCC[C@H]1C(=O)O", "growth": "77.5% (inactive)"}
{"test_system": "Madurella mycetomatis MM55", "test": "growth relative to untreated control; higher = less inhibition, active = 20 or less", "conditions": "100 µM", "summary_of_the_method": "as §1"}
{"compound": "CN1[C@H]2CC[C@H]1CC(OC(c1ccccc1)c1ccccc1)C2", "note": "(some centres not stated)", "growth": "84.3% (inactive)"}
{"compound": "C[C@@H]1CS/C(=N\\NC(=O)C(=O)[C@@H](NC(=O)C2CCCCCC2)C2CCOCC2)N1C", "growth": "93.2% (inactive)"}
{"compound": "Cc1ccc(-c2ccc(C3(CN)CCOCC3)cc2)cn1", "growth": "6.97% (active)"}
{"compound": "OC1(CN2CCC(Oc3cccc(C(F)(F)F)c3)CC2)CCNC1", "note": "(configuration not stated)", "growth": "12.9% (active)"}
{"compound": "CC(C)OC(=O)[C@H](C)N[P@](=O)(OC[C@H]1O[C@@H](n2ccc(=O)[nH]c2=O)[C@](C)(F)[C@@H]1O)Oc1ccccc1", "growth": "85.7% (inactive)"}
{"compound": "COc1ccc(-c2nc3c(NCc4ccccc4)nccc3[nH]2)c(OC)c1", "growth": "7.79% (active)"}
{"compound": "C[C@H](NC(=O)c1cc2c(F)cccc2[nH]1)c1ccccc1", "growth": "7.43% (active)"}
{"compound": "COc1ccc2c(O[C@@H]3C[C@H]4C(=O)N[C@]5(C(=O)NS(=O)(=O)C6CC6)C[C@H]5/C=C\\CCCCN(C)C(=O)[C@@H]4C3)cc(-c3nc(C(C)C)cs3)nc2c1C", "growth": "74.8% (inactive)"}
{"compound": "COc1ccc(-c2cc3ncnc(N4CCN(CCN5CCCC5)CC4)c3s2)cc1", "growth": "4.96% (active)"}
{"compound": "O=c1c(Cl)c(OCc2ccc(Cl)nc2)cnn1-c1ccc(Cl)c(Cl)c1", "growth": "62.1% (inactive)"}
{"compound": "CN(C)C(=O)COC(=O)Cc1ccc(OC(=O)c2ccc(NC(=N)N)cc2)cc1", "growth": "93.2% (inactive)"}
{"compound": "N#Cc1ccc(-c2ccc3nc(Oc4ccc(C(F)(F)F)cn4)cn3c2)nc1", "growth": "82.2% (inactive)"}
{"compound": "CC(C)(C)NC(=O)N[C@H](C(=O)N1C[C@H]2[C@@H]([C@H]1C(=O)NC(CC1CCC1)C(=O)C(N)=O)C2(C)C)C(C)(C)C", "note": "(some centres not stated)", "growth": "81.9% (inactive)"}
{"compound": "Cc1nc2ccccc2n1Cc1ccc(Cl)cc1", "growth": "5.04% (active)"}
{"compound": "CCN(CCO)CCCC(C)Nc1ccnc2cc(Cl)ccc12", "note": "(configuration not stated)", "growth": "78.2% (inactive)"}
{"compound": "Cc1ccccc1-c1noc(-c2ccccc2)n1", "growth": "60.5% (inactive)"}
{"compound": "Nc1nc(C2CC2)cn1CC(O)c1ccc(Cl)cc1Cl", "note": "(configuration not stated)", "growth": "83.2% (inactive)"}
{"compound": "OCCN1CCc2nc(NCc3ccc(F)cc3F)nc(NC34CC(C3)C4)c2CC1", "growth": "5.18% (active)"}
{"compound": "COC(=O)C1=C(C)NC(C)=C(C(=O)OCCN2CCN(C(c3ccccc3)c3ccccc3)CC2)C1c1cccc([N+](=O)[O-])c1", "note": "(configuration not stated)", "growth": "86.7% (inactive)"}
{"compound": "O=C(NC1CCCc2c1[nH]c1ccc(Cl)cc21)c1ccccn1", "note": "(configuration not stated)", "growth": "9.39% (active)"}
{"compound": "CN(C)CCNC(=O)c1csc(Nc2ccc(Cl)c(Cl)c2)n1", "growth": "62.3% (inactive)"}
{"compound": "CC(Nc1ccc2c(c1)OCCCO2)C(=O)Nc1cc(C(F)(F)F)ccc1N1CCOCC1", "note": "(configuration not stated)", "growth": "125% (inactive)"}
{"compound": "O=C1NCCN1CCN1CCC(c2cn(-c3ccc(F)cc3)c3ccc(Cl)cc23)CC1", "growth": "4.92% (active)"}
{"compound": "O=C(NC1(CO)CCOCC1)c1cc2ccc(C(F)(F)F)cc2[nH]1", "growth": "72.9% (inactive)"}
{"compound": "COC(=O)[C@@]1(c2ccc(C)cc2)C[C@H]1CN1CCC(O)(c2ccccc2)CC1", "growth": "72.2% (inactive)"}
{"compound": "Fc1cccc(-c2ccc3c(c2)CC(NCc2c[nH]c4cnccc24)C3)c1", "note": "(configuration not stated)", "growth": "5.16% (active)"}
{"compound": "CNc1ccc2cc(NC(=O)c3ccc(C(F)(F)F)c(Cl)c3)ccc2n1", "growth": "77.4% (inactive)"}
{"compound": "Cc1cc(OCCN2CCOCC2)nn1-c1ccc2ccccc2c1", "growth": "65% (inactive)"}
{"compound": "C[C@@H]1CCCN1CCc1cc2cc(-c3ccc(C#N)cc3)ccc2o1", "growth": "4.57% (active)"}
{"compound": "O=C(Nc1cnc2ccccc2c1)c1ccccc1C(=O)c1ccc(F)cc1", "growth": "91.8% (inactive)"}
{"compound": "COc1ccc2cc1Oc1ccc(cc1)C[C@H]1c3cc(c(OC)cc3CCN1C)Oc1c(O)c(OC)cc3c1[C@@H](C2)N(C)CC3", "growth": "5.12% (active)"}
{"compound": "COc1cc2c3cc1Oc1c(OC)c(OC)cc4c1[C@@H](Cc1ccc(O)c(c1)Oc1ccc(cc1)C[C@@H]3N(C)CC2)N(C)CC4", "growth": "5.99% (active)"}
{"compound": "CO[C@@H]1[C@H](N(C)C(=O)c2ccccc2)C[C@H]2O[C@]1(C)n1c3ccccc3c3c4c(c5c6ccccc6n2c5c31)C(=O)NC4", "growth": "87.3% (inactive)"}
{"compound": "Cc1noc(C2CN(C(=O)c3ccc(Nc4nccc(-c5ccc(Cl)cc5)n4)cc3)C2)n1", "growth": "73.7% (inactive)"}
{"compound": "CC[C@H](NC(=O)c1cc2c(F)cccc2[nH]1)c1ccccc1", "growth": "5.18% (active)"}
{"compound": "C[C@H](CS)C(=O)N1CCC[C@H]1C(=O)O", "growth": "95.8% (inactive)"}
